About 83,000 compounds went through this panel and 20% of them were active in at least one assay; those are over-represented in the sample as a whole.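 Negative percent growth values reflect cell death: -40 means 40% of the cells present at the start died, and -100 means all died.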 Active and inactive are the calls of the source. Rule for the calls: active = growth percent below 10; inactive = the rest.
What was measured:
Test in all cases: NCI-60 one-dose screen, 48 h (100 = growth as untreated, 0 = no growth, -100 = all killed)
Conditions in all cases: 10 µM unless noted
T-47D breast = tested on: T-47D breast
BT-549 breast = tested on: BT-549 breast
MDA-MB-435 melanoma = tested on: MDA-MB-435 melanoma
SW-620 colon = tested on: SW-620 colon
MCF7 breast = tested on: MCF7 breast
HCT-116 colon = tested on: HCT-116 colon
HCC-2998 colon = tested on: HCC-2998 colon
KM12 colon = tested on: KM12 colon

Measured: growth

CN(C)c1ccc(Nc2c3ccccc3nc3cc(NC(=O)CCN4CCCC4)ccc23)cc1
inactive: T-47D breast 12.1% | BT-549 breast 23.6%
active: MDA-MB-435 melanoma -94.4% | SW-620 colon -33.3% | MCF7 breast -21.8% | HCT-116 colon -56.2% | HCC-2998 colon -83.3% | KM12 colon -34.8%

COc1cccc(/C=N/NC(=O)c2cnn3c2NC(c2ccccc2)C3)c1Oc1ccccc1 (stereo not drawn)
inactive: T-47D breast 79.8% | BT-549 breast 65.7% | SW-620 colon 65.6% | MCF7 breast 47.7% | HCT-116 colon 55.6% | HCC-2998 colon 91% | KM12 colon 51.8%
active: MDA-MB-435 melanoma 1.99%

COc1ccc2c(c1)C(=O)CC(c1ccccc1OC)O2 (stereo not drawn)
inactive: T-47D breast 91.1% | BT-549 breast 96.5% | MDA-MB-435 melanoma 100% | SW-620 colon 103% | MCF7 breast 83.8% | HCT-116 colon 103% | HCC-2998 colon 105% | KM12 colon 102%

CN1C(N2CCN(S(=O)(=O)c3ccccc3)CC2)=NS(=O)(=O)c2ccccc21
inactive: T-47D breast 101% | BT-549 breast 119% | MDA-MB-435 melanoma 109% | SW-620 colon 123% | MCF7 breast 91.1% | HCT-116 colon 109% | HCC-2998 colon 101% | KM12 colon 91.5%

CCCN1[C@@H]2CC[C@H]1/C(=C\c1ccc(OC)c(OC)c1)C(=O)/C2=C/c1ccc(OC)c(OC)c1
inactive: T-47D breast 25.1% | BT-549 breast 51.8% | MDA-MB-435 melanoma 39.6% | SW-620 colon 43% | MCF7 breast 30.2% | HCT-116 colon 22.1% | HCC-2998 colon 86.7% | KM12 colon 54.6%

Oc1cccc(CCc2ccc(Oc3cc(CCc4cccc(O)c4)cc(O)c3O)cc2)c1
inactive: T-47D breast 73% | BT-549 breast 82% | MDA-MB-435 melanoma 68.6% | SW-620 colon 79% | MCF7 breast 77.8% | HCT-116 colon 73.2% | HCC-2998 colon 92% | KM12 colon 81.5%

CC1(C)NCCC[C@]2(C)[C@H]3CC(=O)[C@H]4[C@@H]5C[C@](C)(CO)CC[C@]5(C)CC[C@@]4(C)[C@]3(C)CC[C@@H]12
inactive: T-47D breast 87.5% | BT-549 breast 103% | MDA-MB-435 melanoma 92.2% | SW-620 colon 98.6% | MCF7 breast 87.3% | HCT-116 colon 84.1% | HCC-2998 colon 100% | KM12 colon 95.4%

O=c1ccc(-c2nc(N3CCOCC3)c3ccccc3n2)c[nH]1
inactive: T-47D breast 77% | BT-549 breast 97.4% | MDA-MB-435 melanoma 99.7% | SW-620 colon 107% | MCF7 breast 89.1% | HCT-116 colon 101% | HCC-2998 colon 105% | KM12 colon 107%

Cn1c2ccccc2c2c3c(c4c5ccccc5n(C)c4c21)C(=O)OC3
inactive: T-47D breast 95.2% | BT-549 breast 97.2% | MDA-MB-435 melanoma 103% | SW-620 colon 88% | MCF7 breast 92.1% | HCT-116 colon 93.8% | HCC-2998 colon 99.7% | KM12 colon 97.2%

C[C@@H](Nc1ncnc2ccc(-c3cnc(N)nc3)cc12)c1ccc(F)cc1
inactive: T-47D breast 67.8% | BT-549 breast 69.3% | MDA-MB-435 melanoma 95.3% | SW-620 colon 95.8% | MCF7 breast 82.5% | HCT-116 colon 85.3% | HCC-2998 colon 87.1% | KM12 colon 98.7%

Cn1ccnc1C(=O)/C=C/c1ccc(CC(=O)Nc2ccc(Cl)cc2)cc1
active: T-47D breast 2.07% | SW-620 colon 7.1% | HCT-116 colon 7.88% | KM12 colon 9.56%
inactive: BT-549 breast 17.6% | MDA-MB-435 melanoma 17.6% | MCF7 breast 25.5% | HCC-2998 colon 30.3%

COc1ccc2c(c1)oc1c(C)c3c(c(C)c12)C(=O)N(CCN1CCOCC1)C3=O
inactive: T-47D breast 106% | BT-549 breast 97.6% | MDA-MB-435 melanoma 105% | SW-620 colon 93% | MCF7 breast 109% | HCT-116 colon 83% | HCC-2998 colon 111% | KM12 colon 96.1%

N#CC1=C(/N=C/c2ccccc2)Oc2c(ccc3ccccc23)C1c1ccc([N+](=O)[O-])cc1 (stereo not drawn)
inactive: T-47D breast 76.5% | BT-549 breast 103% | MDA-MB-435 melanoma 101% | SW-620 colon 93% | MCF7 breast 78.4% | HCT-116 colon 92% | HCC-2998 colon 98.3% | KM12 colon 97.6%

O=C(c1nnc(Nc2ccccc2Br)o1)c1c[nH]c2ccccc12
inactive: T-47D breast 79.6% | BT-549 breast 103% | MDA-MB-435 melanoma 101% | SW-620 colon 98.7% | MCF7 breast 77.2% | HCT-116 colon 88.4% | HCC-2998 colon 88.6% | KM12 colon 81.7%

O=C(CCN1CCCC1)Nc1ccc2c(Nc3ccc(Br)cc3)c3ccccc3nc2c1
inactive: T-47D breast 13.6% | BT-549 breast 47.9%
active: MDA-MB-435 melanoma -88% | SW-620 colon -64.8% | MCF7 breast -66.8% | HCT-116 colon -57.6% | HCC-2998 colon -73.4% | KM12 colon -59.2%

N#Cc1c(NC(=O)NCc2ccccc2)sc2c1CCCC2
active: MDA-MB-435 melanoma -35.3%
inactive: T-47D breast 40% | BT-549 breast 24.1% | SW-620 colon 24% | MCF7 breast 19.5% | HCT-116 colon 12.2% | HCC-2998 colon 22.4% | KM12 colon 20.5%

Cn1cc(-c2nc(-c3c[nH]c4c(Cl)nccc34)cs2)c2cc(Br)ccc21
inactive: T-47D breast 39.1% | BT-549 breast 95.7% | MDA-MB-435 melanoma 79.4% | SW-620 colon 98.6% | MCF7 breast 77.4% | HCT-116 colon 88.8% | HCC-2998 colon 114% | KM12 colon 86.2%

c1ccc(-c2cn3c(ccc4ccccc43)n2)cc1
inactive: T-47D breast 66.5% | BT-549 breast 63.6% | SW-620 colon 22.8% | MCF7 breast 28.5% | HCT-116 colon 35% | HCC-2998 colon 75.5% | KM12 colon 23.4%
active: MDA-MB-435 melanoma -34.7%

COc1ccc(C/C(C)=C(/c2ccc(OCCCN(C)C)cc2)c2ccc(OC(C)=O)cc2)cc1
inactive: T-47D breast 56.4% | BT-549 breast 89% | MDA-MB-435 melanoma 48.4% | SW-620 colon 87.8% | MCF7 breast 18.1% | HCT-116 colon 55.3% | HCC-2998 colon 70.3% | KM12 colon 80.7%

COc1cc2c(-c3cc4c(cc3CNCCc3ccc5c(c3)OCO5)OCO4)cccc2c(OC)c1O
inactive: T-47D breast 67.3% | BT-549 breast 91.3% | MDA-MB-435 melanoma 96.9% | SW-620 colon 85.4% | MCF7 breast 76.8% | HCT-116 colon 60.7% | HCC-2998 colon 42.7% | KM12 colon 96.5%

CCCCCCCCOc1ccc(/C=N/Nc2cc(C)nc3ccc(Br)cc23)cc1
inactive: T-47D breast 80.9% | BT-549 breast 95.6% | MDA-MB-435 melanoma 64.7% | MCF7 breast 15.8% | HCC-2998 colon 89.8% | KM12 colon 57%
active: SW-620 colon 8.02% | HCT-116 colon 6.51%

CC1(C)NCCC[C@]2(C)[C@H]3CC[C@@H]4[C@H]5[C@H](C(=O)/C=C/c6ccco6)CC[C@]5(CO)CC[C@@]4(C)[C@]3(C)CC[C@@H]12
inactive: T-47D breast 75.7% | BT-549 breast 89.1% | MDA-MB-435 melanoma 66.7% | SW-620 colon 69.7% | MCF7 breast 46.6% | HCT-116 colon 33.7% | HCC-2998 colon 91.4% | KM12 colon 82.9%

O=C(CCN1CCCC1)Nc1ccc2c(NCCc3ccccc3)c3ccccc3nc2c1
active: T-47D breast 1.89% | BT-549 breast -15.3% | MDA-MB-435 melanoma -92.1% | SW-620 colon -44.9% | MCF7 breast -19.4% | HCT-116 colon -38.2% | HCC-2998 colon -56.8% | KM12 colon -15.6%

Cc1ccc(/C=N/NC(=O)CSc2nc3ccccc3c(=O)n2Cc2ccc(S(N)(=O)=O)cc2)cc1
inactive: T-47D breast 81.7% | BT-549 breast 103% | MDA-MB-435 melanoma 46.2% | SW-620 colon 94% | MCF7 breast 59.4% | HCT-116 colon 97.8% | HCC-2998 colon 99.9% | KM12 colon 86.3%

C=C(C)[C@@H]1CC[C@]2(CN)CC[C@]3(C)[C@H](CC[C@@H]4[C@@]5(C)CCCNC(C)(C)[C@@H]5CC[C@]43C)[C@@H]12
active: T-47D breast -10.1% | MDA-MB-435 melanoma -96.2% | SW-620 colon -84.5% | MCF7 breast -66.1% | HCT-116 colon -95.5% | HCC-2998 colon -80.6% | KM12 colon -85.4%
inactive: BT-549 breast 84.6%

CCCOc1ccc(/C=N/Nc2cc(C)nc3ccc(Br)cc23)cc1
active: SW-620 colon 6.14%
inactive: T-47D breast 96.4% | BT-549 breast 99.3% | MDA-MB-435 melanoma 85.8% | MCF7 breast 37.3% | HCT-116 colon 26.6% | HCC-2998 colon 57.3% | KM12 colon 76.2%

COc1cc(C2=NN(C(C)=O)C(c3cc(OC)c(OC)c(OC)c3)C2)ccc1O (stereo not drawn)
inactive: T-47D breast 45.6% | BT-549 breast 23.1% | SW-620 colon 12.4%
active: MDA-MB-435 melanoma -76% | MCF7 breast 8.15% | HCT-116 colon 6.96% | HCC-2998 colon -49.3% | KM12 colon 2.51%

C=C(C)[C@@H]1CC[C@]2(C(=O)N3CCN(C)CC3)CC[C@]3(C)[C@H](CC[C@@H]4[C@@]5(C)CC[C@H](OCCC#N)C(C)(C)[C@@H]5CC[C@]43C)[C@@H]12
active: SW-620 colon 7.33%
inactive: T-47D breast 91.7% | BT-549 breast 107% | MDA-MB-435 melanoma 107% | MCF7 breast 77.7% | HCT-116 colon 44.4% | HCC-2998 colon 102% | KM12 colon 48.2%

CC(=O)O[C@@H]1C2CCC3C(CC[C@@]4(C)C3CC[C@@H]4C(C)N(C)C)[C@@]2(C)CC[C@@H]1NC(=O)C=C(C)C (stereo partly drawn)
active: T-47D breast -28% | MDA-MB-435 melanoma -47.4% | SW-620 colon -64.5% | MCF7 breast -16.9% | HCT-116 colon -55% | HCC-2998 colon -23.5% | KM12 colon 9.21%
inactive: BT-549 breast 26.4%

C=C1C(=O)O[C@H]2[C@H]1CC/C(CNC(=O)CCc1ccc(OC)cc1)=C\CC[C@@]1(C)O[C@@H]21
inactive: T-47D breast 40.8% | BT-549 breast 43.1% | MDA-MB-435 melanoma 14.3% | SW-620 colon 19% | MCF7 breast 33.5% | HCT-116 colon 19.8% | HCC-2998 colon 97.5% | KM12 colon 97.4%

O=C1c2cccc3c(-c4ccc5c(c4)ncn5C4CCCCC4)ccc(c23)C(=O)N1CCO
inactive: T-47D breast 68% | BT-549 breast 95.2% | MDA-MB-435 melanoma 109% | SW-620 colon 104% | MCF7 breast 97.8% | HCT-116 colon 80% | HCC-2998 colon 93.2% | KM12 colon 86.7%

Source: PubChem BioAssay (NCI)
